This note sets out measurements from PubChem BioAssay AID1006 (Sanford-Burnham Center for Chemical Genomics, 2008).

Out of some 200,000 compounds screened, about 3,000 (1.5%) were called active. Many of the other results were omitted from the sample, so actives are more common in it than they were. Values without a mark were called inactive.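 The calls were made as follows: active = inhibition above about 50% when tested at 10 µM (limit read from the data); inactive = the rest.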

The assay deals with Luciferin 4-monooxygenase (Photinus pyralis) (UniProt P08659). Put plainly: inhibition of purified FLuc reporter enzyme – biochemical, luminescence, ATPLite, artefact control for luciferase-based inhibitor screens, primary screen (AID 1006). As to conditions: ATPLite firefly luciferase biochemical luminescence, 10 min; at 10 µM; active compounds read high.
Chain of Luciferin 4-monooxygenase (Photinus pyralis) (P08659 whole entry, looked up): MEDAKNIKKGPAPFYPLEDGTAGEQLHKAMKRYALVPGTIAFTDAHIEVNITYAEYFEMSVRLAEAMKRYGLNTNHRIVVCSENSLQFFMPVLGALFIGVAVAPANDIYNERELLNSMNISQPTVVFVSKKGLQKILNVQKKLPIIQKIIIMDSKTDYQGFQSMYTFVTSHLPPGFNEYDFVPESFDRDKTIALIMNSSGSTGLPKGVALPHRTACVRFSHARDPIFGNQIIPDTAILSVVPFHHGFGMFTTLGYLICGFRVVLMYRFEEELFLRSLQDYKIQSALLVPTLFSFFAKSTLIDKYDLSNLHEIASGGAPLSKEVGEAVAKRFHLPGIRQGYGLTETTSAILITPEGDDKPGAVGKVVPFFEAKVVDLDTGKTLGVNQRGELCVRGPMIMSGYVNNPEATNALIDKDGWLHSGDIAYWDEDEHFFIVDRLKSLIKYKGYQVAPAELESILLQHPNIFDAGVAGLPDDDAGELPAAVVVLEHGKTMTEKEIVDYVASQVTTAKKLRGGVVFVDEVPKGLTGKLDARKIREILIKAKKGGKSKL
Broadly, the inhibition is the drop in the measured response relative to a control, in per cent. For the compound `CCCCSc1nnc(-c2ccc(C)cc2)o1`, the inhibition is 50.5% (active).

Take `CC(=O)c1c(-c2ccccc2)c2ccccc2[nH]c1=O`: the inhibition was -6.4%.

In the case of `CCN(CC)c1ccc([N+](=O)[O-])cc1C(=O)O`, the inhibition is -4.3%.

Consider `O=C(CCc1ccccc1)NNC(=O)c1ccc(Br)cc1`, for which the inhibition was -1.3%.

Regarding `COc1cccc(C(=O)Nc2ccc(NC(=O)c3ccco3)cn2)c1`, the inhibition was 6.5%.

In the case of `CSCCC(Nc1nc2ccccc2s1)C(=O)O` (stereo unspecified), the inhibition is -2%.

In the case of `O=C(Oc1ccc(-c2nc(-c3ccccn3)no2)cc1)c1ccccc1`, the inhibition is 65.5% (active).

Consider `Cc1cccc(C(=O)c2cccc(C)c2)c1`, for which the inhibition was -6.1%.

As for `CC(=O)Nc1ccc(NC(=O)CSc2nnc(COc3ccccc3C)n2CC2CCCO2)cc1` (stereo unspecified), the inhibition was -2.3%.

For `CCc1ccccc1NC(=O)CN(c1ccc(OC)cc1OC)S(=O)(=O)c1ccccc1[N+](=O)[O-]`, the inhibition was -10.9%.

Regarding `Cc1ccc(CNC(=O)CC2Sc3ccccc3NC2=O)cc1` (stereo unspecified), the inhibition was -6.5%.

Turning to `C=CCc1cccc2cc(C(=O)Nc3ccc(NC(C)=O)cc3)c(=O)oc12`, the inhibition is -2.7%.

`CC(=O)Nc1ccc(/C=N/NC(=O)c2cccs2)cc1`: the inhibition is 42.4%.

On to `C/C(=N\N=C(N)N)c1ccc(Cl)cc1`, for which the inhibition is -7.1%.

In the case of `O=C(/C=C/c1ccc(N2CCOCC2)cc1)c1ccccc1`, the inhibition was 60.8% (active).

In the case of `Cc1cc(C)nc(NC(=O)c2cccc([N+](=O)[O-])c2)c1`, the inhibition was 0.2%.

For the compound `Cc1nc(N2CCOCC2)sc1C(=O)NN`, the inhibition is 0.3%.

As for `CC(NC(=O)c1cccc2ccccc12)c1ccc2c(c1)CCCC2` (stereo unspecified), the inhibition was -6.2%.

Turning to `CCOc1ccc(C(=O)Nc2nccs2)cc1[N+](=O)[O-]`, the inhibition is -1.5%.

For the compound `CC(C)(C)NC(=O)COC(=O)c1cc(Cl)ccc1[N+](=O)[O-]`, the inhibition was 1.8%.

Take `COc1ccccc1CN(C)C(=O)C1(c2ccc(Cl)cc2)CC1`: the inhibition was -4.2%.

`O=C(CCCN1C(=O)/C(=C/c2ccco2)SC1=S)Nc1ccccc1`: the inhibition was -3.2%.

With `O=C(Nc1ccc(NC(=O)c2cccs2)cn1)c1ccco1`, the inhibition is 83.2% (active).

`Cc1ccc(-c2cc(N)on2)cc1`: the inhibition is 17.5%.

Take `CCOc1cccc(-n2nnnc2-c2ccc(OC)cc2)c1`: the inhibition was -0.7%.

Take `C=CCN(c1ccc(C(=O)Nc2cc(C)cc(C)c2)cc1)S(C)(=O)=O`: the inhibition was -2.7%.

Regarding `CCOC(=O)c1sc(-c2cccc([N+](=O)[O-])c2)cc1N`, the inhibition was -3.5%.

On to `Cc1cccc(-n2ncc3c(N4CCc5ccccc54)ncnc32)c1`, for which the inhibition is 17.1%.

Take `O=C(CCC(=O)Nc1ccccc1)N/N=C/c1ccccc1F`: the inhibition is -1.2%.

Regarding `Cn1c(=NC(=O)c2cnccn2)sc2ccccc21`, the inhibition was 75.5% (active).

With `COc1ccc(-c2csc(Cc3nc(O)cs3)n2)cc1`, the inhibition was 4.6%.

Turning to `CCN(CC)CCNC(=O)c1ccc(NC(=O)c2c(F)cccc2Cl)cc1`, the inhibition is -2%.

Take `O=C(Nc1cccnc1)c1noc2c1CCCCC2`: the inhibition was 57.5% (active).

Consider `c1ccc(-n2nnnc2-c2cccnc2)cc1`, for which the inhibition is -0.4%.

For the compound `CC(=O)N1CCN(CC(=O)Nc2ccc(SC(F)F)cc2)CC1`, the inhibition was -4.2%.

`O=C(Oc1ccc([N+](=O)[O-])cc1)c1ccc(Cl)c(S(=O)(=O)N2CCCCC2)c1`: the inhibition was -5.6%.

On to `S=C(c1ccc(-c2ccccc2)o1)N1CCCCC1`, for which the inhibition was 83.4% (active).

In the case of `O=C(O)/C=C/c1cn(-c2ccccc2)nc1-c1cccs1`, the inhibition was 18%.

For the compound `COc1ccc(-c2csc(-c3cccs3)n2)cc1OC`, the inhibition was 19.9%.

As for `CCC(C)(NC(=O)c1ccccn1)C(=O)NC1CCCCC1` (stereo unspecified), the inhibition was -4.6%.

In the case of `CCOC(=O)C1(Cc2ccccc2C(F)(F)F)CCN(C(=O)c2cc(C)n(C)n2)CC1`, the inhibition was -9.5%.

Turning to `CNC(=O)COc1ccc(S(=O)(=O)Nc2ccccc2)cc1`, the inhibition was -6.9%.

Regarding `Oc1ccc(N=Cc2sc3ccccc3c2Cl)cc1`, the inhibition was 65.5% (active).

As for `O=C(NCC(O)c1ccc([N+](=O)[O-])cc1)C1CCCCC1` (stereo unspecified), the inhibition was -2.2%.

`CC(NC(=S)NC1CCCCC1)C(c1ccccc1)N1CCOCC1` (stereo unspecified): the inhibition is -6%.

For `CCOC(=O)C(C)Sc1nc2ccccc2c(=O)n1CC1CCCCC1` (stereo unspecified), the inhibition is 1.4%.

As to `CCc1ccc(Oc2nc([N+](=O)[O-])nn2C)cc1`, the inhibition was -9.5%.

For the compound `Cc1ccc(C2=N/C(=C\c3ccc(OS(=O)(=O)c4ccc(C)cc4)cc3)C(=O)O2)cc1`, the inhibition was -8.9%.

As to `COc1ccccc1C(=O)Oc1ccc(N2C(=O)CCC2=O)cc1`, the inhibition was -2.3%.

With `CC(Oc1ccccc1)C(=O)Nc1oc(-c2ccco2)c(-c2ccco2)c1C#N` (stereo unspecified), the inhibition was -6.2%.

With `Cn1c(=O)c(C(=O)Nc2ncccn2)c(O)c2ccccc21`, the inhibition is 70.3% (active).

As for `CN(C)c1ccc(C(CNC(=O)c2ccc(F)cc2)c2c[nH]c3ccccc23)cc1` (stereo unspecified), the inhibition is -0.6%.

In the case of `CCOc1ccc(OCc2cccc(C(=O)N(CC)CC)c2)cc1`, the inhibition is 68% (active).

As for `COc1cc(/C=N/NC(=O)c2cc(C)n(-c3ccc(F)cc3)c2C)cc(OC)c1O`, the inhibition was 5.2%.

With `Cc1ccnc(NC(=O)c2ccoc2C)c1`, the inhibition is 18.1%.

On to `O=Cc1ccc(OCc2cn3ccccc3n2)cc1`, for which the inhibition was 50.3% (active).

Take `CCN(CC)c1ccc2oc(=O)c(C)nc2c1`: the inhibition is -3%.

`COC(=O)CSc1nccc(-c2cccs2)n1`: the inhibition was 3.7%.

On to `CCc1ccc2nc3sc(C(=O)Nc4nnc(CC)s4)c(N)c3cc2c1`, for which the inhibition was 51.9% (active).

Consider `C[C@@H]1NC(=O)c2cc([N+](=O)[O-])cc(F)c2NCCC[C@@H](C(N)=O)NC(=O)[C@H](CC(N)=O)NC1=O`, for which the inhibition is -4.9%.

Consider `COc1ccccc1N1CCN(CC(=O)NCCc2ccc(S(N)(=O)=O)cc2)CC1`, for which the inhibition is -3%.

For `COc1ccc(C(=O)COC(=O)c2ccc3ccccc3n2)cc1`, the inhibition is 19.4%.

For `COc1ccc(-c2cn3ccsc3n2)cc1`, the inhibition is 81.3% (active).

Regarding `CCCOC(=O)c1[nH]c2c(c1C)C(=O)CC(c1cc(OC)c(OC)c(OC)c1)C2` (stereo unspecified), the inhibition was -2.3%.

In the case of `CC1CN(C(=S)SCC(=O)c2ccccc2)CC(C)O1` (stereo unspecified), the inhibition was 4.3%.

As to `CN(C(=O)c1ccccn1)c1nnc(-c2ccccn2)s1`, the inhibition is 55.5% (active).
